DAX1 inh-1 = inhibitors of human orphan nuclear receptor DAX1 (NR0B1) | inhibition, % at 6.75 µM | P51843 | HEK293 Gal4-DAX1 luciferase reporter, luminescence | hit rate 0.99% among 340,000;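 active means inhibition above the mean over all tested compounds plus 3 SD, cut at about 4.2% in these data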;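 further: 0% = DAX1-transfected cells with DMSO and 100% = empty-vector control cells with DMSO; inhibition shows as a rise in luminescence from relieved DAX1 repression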
Target sequence (P51843 207-470 limits assumed): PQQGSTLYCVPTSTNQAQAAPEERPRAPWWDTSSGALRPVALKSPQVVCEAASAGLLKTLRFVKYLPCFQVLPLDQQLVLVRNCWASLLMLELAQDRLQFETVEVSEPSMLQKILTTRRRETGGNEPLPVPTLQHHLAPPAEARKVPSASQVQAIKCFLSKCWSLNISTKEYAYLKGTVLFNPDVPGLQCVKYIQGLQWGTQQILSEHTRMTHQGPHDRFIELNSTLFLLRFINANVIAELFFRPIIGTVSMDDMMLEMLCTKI
hcDAF12 agonist = activates DAF-12 receptor from parasite H. contortus | hit rate 1.4% among 370,000 | HEK293 hcDAF-12 lit1-tk-luc reporter, luminescence; 0% DMSO, 100% Δ7-dafachronic acid | activation, % at 6.8 µM;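 active means activation above the mean of all tested compounds plus 3 SD, cut at about 5.5% in these data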;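 further: 100% = response to 3 µM Δ7-dafachronic acid high control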
hgDAF-12 ag = agonists of H. glycines DAF-12 nuclear receptor; HEK293 GAL4-hgDAF12 UAS-luciferase reporter, agonist luminescence; normalized to butyrate control; activation, % at 6.8 µM; hit rate 1.8% among 370,000;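 active means activation above a cutoff set at the mean of all screened compounds plus 3 SD, cut at about 10% in these data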;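 further: 0% = DMSO wells and 100% = sodium butyrate wells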
ssDAF-12 act = S. stercoralis DAF-12 activation, primary screen; HEK293 ssDAF-12/GRIP1 lit1-tk-luc reporter, luminescence; % of 3 µM dafachronic acid response; activation, % at 6.8 µM; hit rate 1% among 370,000;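 active means activation above the mean over all tested compounds plus 3 SD, cut at about 0.9% in these data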;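 further: 0% = DMSO-only wells and 100% = 3 µM delta7-dafachronic acid wells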
DAX1 inh-2 = blocks DAX1 repression of SF-1 activated StAR promoter | HEK293T StAR-luciferase reporter, SF-1/DAX-1 repression relief | inhibition, % at 6.8 µM | hit rate 1.1% among 370,000 | AID 652010;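 active means inhibition above the mean over all tested compounds plus 3 SD, cut at about 3.6% in these data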;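 further: 0% = DAX-1 cells with DMSO and 100% = cells lacking DAX-1 with DMSO; higher inhibition means more luminescence from relief of DAX-1 repression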
* hit, by the source's call; . = not tested or not shown. Shown are actives, neighbours in structure and some others; about 4.1% of the full set was active somewhere.

SMILES	DAX1 inh-1	hcDAF12 agonist	hgDAF-12 ag	ssDAF-12 act	DAX1 inh-2
NNc1ncnc2c1cnn2-c1ccccc1	4	2	2	0	0
O=C(Nc1ccc(CN2CCOCC2)cc1)c1cc2ccccc2o1	-1	6	8	0	3.6*
COc1ccc(CNC(=O)c2sc3nc(C)c(Cl)c(C)c3c2N)cc1	.	-2	-1	-1	0
COc1ccc(OCc2cc(C(=O)N3CCCCCC3)no2)c(Cl)c1	1	-1	9	0	4.1*
O=[N+]([O-])c1ccc(/C=N/NC(=S)Nc2ccccc2C(F)(F)F)o1	4.2*	0	-1	-1	-1
CCOC(=O)NC(=O)CSc1nc(-c2ccc(C)c(C)c2)cn1-c1ccccc1	1	5.7*	10	0	2
CC(=O)n1cc(/C=N/NC(=O)c2ccccc2O)c2ccccc21	5.0*	2	5	0	0
O=C(N/N=C/c1ccoc1)c1ccccc1O	1	5	10	0	3.7*
CC(C)CCNC(=O)C(=O)Nc1ccccc1	2	1	13*	0	3
Cc1cc(SCC(=O)c2ccccc2)n2nc(C)nc2n1	-1	6.2*	10	0	0
c1ccc2c(c1)NC1(CCCCC1)n1c-2nc2ccccc21	1	4	11*	-1	2
CCCc1cc(C(=O)NCCc2ccccc2)no1	0	4	11*	-1	4
O=S1(=O)CC(N2CCCC2)CN1C1CCCCC1 (stereo not drawn)	.	-1	1	-1	4.3*
COCCCNC(=O)C[C@H]1C[C@@]2(C(=O)OC)C(=C[C@H](C(C)(C)C)O[C@@H]2C)N(CCC2=CCCCC2)C1=O	.	-1	1	0	-1
Cc1ccc(CN2CCC(CNC(=O)Nc3ccccc3F)CC2)cc1	4.4*	-1	-1	0	-1
O=C(NC(=S)NCc1cccnc1)c1ccccc1F	4	-2	0	-1	0
COc1cc2c(cc1OC)C(c1ccccc1N)=NCC2	.	0	-5	-1	0
CS(=O)(=O)c1ccc(Cl)c(NC(=O)Cc2c(F)cccc2Cl)c1	-1	5.6*	-2	0	0
COc1ccccc1C(=O)Nc1cc(-c2ccc(C)cc2)no1	0	4	12*	1.0*	0
COc1ccc(OCc2cc(C(=O)N(C)Cc3cc(C4CC4)n[nH]3)no2)c(Cl)c1	1	4	8	-1	4.2*
O=C(N[C@H](c1cccc(Br)c1)[C@@H]1CCCC=C1c1ccccc1)C(F)(F)F	.	-1	-3	-1	-1
COC(=O)[C@]12C[C@H](CC(=O)NCCCCc3ccccc3)C(=O)N(Cc3cccc4ccccc34)C1=C[C@H](C(C)C)O[C@@H]2C1CC1	.	-1	-2	1.3*	-1
COC(=O)C[C@@H]1C=C[C@@H](NC(C)=O)[C@@H](CO)O1	.	1	1	-1	0
Cc1ccc(-c2nc3cccnc3s2)cc1NS(=O)(=O)c1ccc2c(c1)OCCO2	1	4	3	0	-1
Nc1nc2ccccc2n1S(=O)(=O)c1ccc(Cl)cc1	.	0	-1	-1	4.2*
SMILES	DAX1 inh-1	hcDAF12 agonist	hgDAF-12 ag	ssDAF-12 act	DAX1 inh-2
Cc1ccc(CNC(=O)Nc2ccc(C)cc2)cc1	1	1	4	0	0
COc1ccc(C(=O)Nn2c(SCc3cccc([N+](=O)[O-])c3)nc3ccccc3c2=O)cc1	-1	1	0	-2	1
CCC(C)NC(=O)c1cc(-c2ccc(OC)cc2)on1 (stereo not drawn)	1	3	11*	-1	2
Cc1cnc(C)c(Nc2nc(C(N)c3ccccc3)cs2)n1 (stereo not drawn)	.	4	2	-1	1
COc1ccccc1NC(=O)COC(=O)CCc1ccc(S(=O)(=O)N2CCOCC2)cc1	0	1	1	-1	1
O=C(c1ccc(-c2nc3ccccc3s2)s1)N1CCOCC1	.	0	-4	-2	2
CC(C)Oc1cccc(C(=O)N2CCCC2)c1	-1	1	0	1.1*	0
Cc1[nH]c2ccccc2c1/C=N/NC(=O)c1cccc(F)c1	7.8*	1	7	0	1
O=C(COc1ccc(Cl)cc1Br)NCC(c1ccco1)N1CCCC1 (stereo not drawn)	0	1	-2	-2	-1
CC(C)(C)NC(=S)NNC(=O)c1ccc2ncccc2c1	2	4	11*	0	3.8*
Cc1[nH]c2ccccc2c1CC(=O)Nc1ccc(Nc2cccnc2)c(Br)c1	.	2	2	0	-2
COc1ccccc1/C=C/C(=O)c1ccc(Cl)cc1	-1	-1	4	-1	-1
CN1OC[C@@H]2CN(C(=O)c3ccc(C#N)cc3)[C@H](c3cccc(Br)c3)C[C@@H]21	.	-1	-1	0	-1
O=C(Nc1nc(-c2ccc3c(c2)OCO3)cs1)C1COc2ccccc2O1 (stereo not drawn)	1	2	-1	-1	0
COc1ccc(CC(=O)Nc2ccc(-c3ccc4nnc(C)n4n3)cc2)cc1OC	5.7*	-1	-5	0	1
O=C(O)C1(Nc2ccc(Cl)cc2)CCCC1	5.3*	0	2	-1	0
Nc1nc2c([N+](=O)[O-])cccc2s1	0	1	-1	-1	0
COc1cccc(NC(=O)Nc2ccc3c(c2)CCC3)c1	1	4	12*	-1	4.1*
CC(=O)c1ccc(OCc2cc(C(=O)NC3CCCCC3)no2)cc1	1	1	7	0	3.6*
CCCOc1ccc(C(=O)ON=C2CCN(C)CC2)cc1	0	-1	2	-1	0
C#CCSc1nnc(-c2ccc(C)cc2)o1	1	3	11*	1	2
NC(=S)N=Nc1c(O)n(CC(=O)Nc2ccccc2)c2ccccc12	-1	-2	-1	-1	0
C=CCn1c(Cc2cccs2)nnc1SCC(=O)Nc1ccc(OCc2ccccc2)cc1	.	-3	4	-2	-2
O=C(Nc1ccccn1)c1ccc(S(=O)(=O)N2CCCCC2)cc1	1	2	5	0	3.8*
CC(=N/O)/C(C)=N\NC(=O)c1ccccn1	4	3	13*	0	2
Cc1nc(NCc2ccco2)c2c(C)c(C)sc2n1	-3	-4	-8	-3	-3
